Counter-ions that a name gives are not always drawn. ± gives the standard deviation of the averaged measurements.
Legend:
Test in all cases: cell viability (% of vehicle); higher = less cytotoxic
Conditions in all cases: 10 µM; 72 h
[1] = tested on: HCI01 (cells of a triple-negative basal-like breast cancer xenograft)
[2] = tested on: HCI03 (cells of an ER-positive luminal breast cancer xenograft)
[3] = tested on: HCI09 (cells of a triple-negative luminal androgen receptor type breast cancer xenograft)
[4] = tested on: HCI11 (cells of an ER-positive luminal breast cancer xenograft)
[5] = tested on: HCI13 (cells of an ER-positive luminal breast cancer xenograft)
[6] = tested on: HCI16 (cells of a triple-negative basal-like breast cancer xenograft)
[7] = tested on: UCD52 (cells of a triple-negative basal-like breast cancer xenograft)
[8] = tested on: WHIM2 (cells of a triple-negative basal-like breast cancer xenograft)
[9] = tested on: WHIM30 (cells of a triple-negative basal-like breast cancer xenograft)
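Also: PDX cells carrying CMV promoter-driven luciferase, viability read as total photon flux per second by IVIS imaging following D-luciferin, vehicle control 0.1% DMSO.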

Compound `CC1(C)SC2C(NC(=O)C(C(=O)[O-])c3ccccc3)C(=O)N2C1C(=O)[O-].[Na+].[Na+]` (stereo not drawn) [Carbenicillin, Disodium Salt] has a cell viability [1] of 93 ± 4.2, a cell viability [2] of 92.6 and a cell viability [3] of 94 ± 0.98. The cell viability [4] was 103, the cell viability [5] was 86.7 ± 1.1 and the cell viability [6] was 105. It also gave a cell viability [7] of 85.4 ± 3.6, a cell viability [8] of 110 ± 17 and a cell viability [9] of 115 ± 2.
With `OCC1OC(Oc2ccc(O)cc2)C(O)C(O)C1O` (stereo not drawn) [Arbutin] the cell viability [1] was 107 ± 28, the cell viability [2] was 127 and the cell viability [3] was 100 ± 16. The cell viability [4] was 89.2, the cell viability [5] was 96.6 ± 4.9 and the cell viability [6] was 131. For the same compound, the cell viability [7] was 103 ± 1.1, the cell viability [8] was 81.9 ± 9 and the cell viability [9] was 84.3 ± 7.3.
With `CCC(C)(C)c1ccc(CC(C)CN2CC(C)OC(C)C2)cc1.Cl` (stereo not drawn) [Amorolfine HCl] the cell viability [1] was 66.7 ± 39, the cell viability [2] was 129 and the cell viability [3] was 88.4 ± 9.1. The cell viability [4] was 83.8, the cell viability [5] was 119 ± 36 and the cell viability [6] was 119. For the same compound, the cell viability [7] was 58.3 ± 5.5, the cell viability [8] was 64.5 ± 32 and the cell viability [9] was 166 ± 9.2.
`CC(N)(Cc1ccc(O)c(O)c1)C(=O)O` (stereo not drawn) [Methyldopa] gave a cell viability [1] of 95.3 ± 9.9, a cell viability [2] of 96.8 and a cell viability [3] of 95.5 ± 7.2. It also gave a cell viability [4] of 63.1, a cell viability [5] of 126 ± 11 and a cell viability [6] of 127. For the same compound, the cell viability [7] was 91.1 ± 2.8, the cell viability [8] was 112 ± 1.3 and the cell viability [9] was 96.2 ± 3.6.
For `CCCCCOc1ccc(-c2cc(-c3ccc(C(=O)NC4CC(O)C(O)NC(=O)C5C(O)C(C)CN5C(=O)C(C(O)CC(N)=O)NC(=O)C(C(O)C(O)c5ccc(O)c(OS(=O)(=O)[O-])c5)NC(=O)C5CC(O)CN5C(=O)C(C(C)O)NC4=O)cc3)no2)cc1.[Na+]` (stereo not drawn) [Micafungin sodium], the cell viability [1] was 104 ± 7.9, the cell viability [2] was 96.4 and the cell viability [3] was 85.7 ± 5.6. For the same compound, the cell viability [4] was 92.6, the cell viability [5] was 113 ± 4 and the cell viability [6] was 93.3. It also gave a cell viability [7] of 75.7 ± 12, a cell viability [8] of 39.4 ± 2.2 and a cell viability [9] of 99 ± 12.
In the case of `NC1CCCCC1N.O=C([O-])C(=O)[O-].[Pt+2]` (stereo not drawn) [Oxaliplatin], the cell viability [1] is reported as 97.5 ± 3.3, the cell viability [2] is reported as 108 and the cell viability [3] is reported as 75.7 ± 30. It also gave a cell viability [4] of 114, a cell viability [5] of 89 ± 12 and a cell viability [6] of 118. For the same compound, the cell viability [7] was 137 ± 9.3, the cell viability [8] was 108 ± 14 and the cell viability [9] was 154 ± 2.
`CN1C(C(=O)Nc2ccccn2)=C(O)c2sccc2S1(=O)=O` [Tenoxicam] gave a cell viability [1] of 122 ± 9.7, a cell viability [2] of 126 and a cell viability [3] of 114 ± 24. For the same compound, the cell viability [4] was 89.7, the cell viability [5] was 64.9 ± 7.4 and the cell viability [6] was 119. The cell viability [7] was 87.2 ± 4.1, the cell viability [8] was 123 ± 33 and the cell viability [9] was 159 ± 5.4.
`C[N+]1(C)[C@@H]2C[C@@H](OC(=O)C(O)(c3cccs3)c3cccs3)C[C@H]1[C@@H]1O[C@@H]12.[Br-]` [Tiotropium Bromide] gave a cell viability [1] of 124 ± 17, a cell viability [2] of 116 and a cell viability [3] of 106 ± 18. The cell viability [4] was 102, the cell viability [5] was 116 ± 12 and the cell viability [6] was 103. For the same compound, the cell viability [7] was 88.9 ± 4.2, the cell viability [8] was 94.7 ± 18 and the cell viability [9] was 125 ± 12.
In the case of `Cc1nccn1CC1CCc2c(c3ccccc3n2C)C1=O.Cl` (stereo not drawn) [Ondansetron HCl], the cell viability [1] is reported as 126 ± 18, the cell viability [2] is reported as 123 and the cell viability [3] is reported as 93.6 ± 9.8. It also gave a cell viability [4] of 111, a cell viability [5] of 96.7 ± 2.7 and a cell viability [6] of 104. The cell viability [7] was 80.3 ± 1, the cell viability [8] was 83.9 ± 22 and the cell viability [9] was 128 ± 9.2.
`CCN(CC)CC#CCOC(=O)C(O)(c1ccccc1)C1CCCCC1` (stereo not drawn) [Oxybutynin] was tested, and the cell viability [1] was 141 ± 10, the cell viability [2] was 130 and the cell viability [3] was 132 ± 73. For the same compound, the cell viability [4] was 118, the cell viability [5] was 117 ± 17 and the cell viability [6] was 134. For the same compound, the cell viability [7] was 82.9 ± 5.8, the cell viability [8] was 97.1 ± 30 and the cell viability [9] was 148 ± 6.4.
Work on `COc1cc2nccc(Oc3ccc(NC(=O)C4(C(=O)Nc5ccc(F)cc5)CC4)cc3)c2cc1OC` yielded a cell viability [1] of 108 ± 6.6, a cell viability [2] of 114 and a cell viability [3] of 91.5 ± 2. For the same compound, the cell viability [4] was 88.9, the cell viability [5] was 97.7 ± 13 and the cell viability [6] was 93.8. The cell viability [7] was 88.3 ± 15, the cell viability [8] was 90.1 ± 11 and the cell viability [9] was 116 ± 3.4.
`CCCNC1CCc2nc(N)sc2C1.Cl.Cl.O` (stereo not drawn) [Pramipexole 2HCl Monohydrate] was tested, and the cell viability [1] was 126 ± 3.4, the cell viability [2] was 131 and the cell viability [3] was 107.2 ± 0.44. It also gave a cell viability [4] of 110, a cell viability [5] of 97.4 ± 1.9 and a cell viability [6] of 138. It also gave a cell viability [7] of 103 ± 16, a cell viability [8] of 94.3 ± 11 and a cell viability [9] of 103 ± 4.9.
`C[N+](C)(C)CC(O)CC(=O)[O-]` [L-Carnitine inner salt] was tested, and the cell viability [1] was 123 ± 44, the cell viability [2] was 119 and the cell viability [3] was 99.8 ± 10. For the same compound, the cell viability [4] was 95.7, the cell viability [5] was 111.7 ± 1.1 and the cell viability [6] was 114. It also gave a cell viability [7] of 103 ± 3.8, a cell viability [8] of 96.9 ± 13 and a cell viability [9] of 103 ± 10.
In the case of `CCN(CCO)CCCC(C)Nc1ccnc2cc(Cl)ccc12.O=S(=O)(O)O` (stereo not drawn) [Hydroxychloroquine Sulfate], the cell viability [1] is reported as 71.8 ± 4.6, the cell viability [2] is reported as 96.6 and the cell viability [3] is reported as 72.2 ± 1.6. For the same compound, the cell viability [4] was 81.8, the cell viability [5] was 84.4 ± 8.1 and the cell viability [6] was 86.5. For the same compound, the cell viability [7] was 71.4 ± 3.8, the cell viability [8] was 70.8 ± 2.9 and the cell viability [9] was 101.7 ± 0.69.
`CC(C)C1CCC(C(=O)NC(Cc2ccccc2)C(=O)O)CC1` (stereo not drawn) [Nateglinide] was tested, and the cell viability [1] was 84.1 ± 62, the cell viability [2] was 131 and the cell viability [3] was 76.3 ± 6.6. It also gave a cell viability [4] of 87.4, a cell viability [5] of 112 ± 18 and a cell viability [6] of 110. It also gave a cell viability [7] of 94 ± 4.4, a cell viability [8] of 117 ± 19 and a cell viability [9] of 122 ± 17.
Compound `O=C(O)c1cc(=O)[nH]c(=O)[nH]1` [Orotic acid] has a cell viability [1] of 90.2 ± 12, a cell viability [2] of 100 and a cell viability [3] of 88.5 ± 22. For the same compound, the cell viability [4] was 93.2, the cell viability [5] was 85.7 ± 3.8 and the cell viability [6] was 120. The cell viability [7] was 93.6 ± 9.7, the cell viability [8] was 102.1 ± 0.24 and the cell viability [9] was 76.6 ± 5.3.
`CCn1cc(C(=O)O)c(=O)c2cc(F)c(N3CCN(C)CC3)cc21.CS(=O)(=O)O` [Pefloxacin Mesylate] was tested, and the cell viability [1] was 92.2 ± 33, the cell viability [2] was 137 and the cell viability [3] was 105.3 ± 0.55. The cell viability [4] was 103, the cell viability [5] was 160 ± 5.2 and the cell viability [6] was 153. For the same compound, the cell viability [7] was 113 ± 2.6, the cell viability [8] was 80.5 ± 16 and the cell viability [9] was 144 ± 11.

Source: the supplement of paper PMC6992640
